Assay outcomes: PubChem BioAssay, The Scripps Research Institute Molecular Screening Center
CHO-K1 Ca PAM – counter-screen for M1 PAMs: effect in parental CHO-K1 cells; actives 0.02% (n = 360,000); activation, % at 3 µM; AID 602247; ATP EC20, Fluo-8 calcium fluorescence; 0% at ATP EC20, 100% at ATP max;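 active = activation above the run cutoff, the mean activation of all test compounds plus 3 SD, cut at about 40% in these data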;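 note: peak over basal fluorescence ratio in a 140 s read after ATP addition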
CHO-K1 Ca antag – M1 antagonist counterscreen hit in parental CHO-K1 cells. ATP-induced calcium, Fluo-8 fluorescence. inhibition, % at 3 µM. actives 0.6% (n = 360,000). AID 602250;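 active = inhibition above a per-plate cutoff, the plate's mean sample inhibition plus 3 SD, cut at about 24% in these data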;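 note: 0% = DMSO plus EC80 ATP and 100% = DMSO alone without ATP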
M1 antag – human CHRM1 antagonism. inhibition, % at 3 µM. CHO-K1 hM1, Fluo-8 calcium fluorescence, ACh EC80 antagonist. AID 588852. actives 1.3% (n = 360,000);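 active = percent inhibition above its own plate's cutoff, namely the mean of that plate's compound wells plus 3 SD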;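 note: peak over basal fluorescence ratio during 140 s after agonist addition; 0% = ACh EC80 plus DMSO and 100% = DMSO alone without agonist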
Target sequence (P11229 whole entry, looked up): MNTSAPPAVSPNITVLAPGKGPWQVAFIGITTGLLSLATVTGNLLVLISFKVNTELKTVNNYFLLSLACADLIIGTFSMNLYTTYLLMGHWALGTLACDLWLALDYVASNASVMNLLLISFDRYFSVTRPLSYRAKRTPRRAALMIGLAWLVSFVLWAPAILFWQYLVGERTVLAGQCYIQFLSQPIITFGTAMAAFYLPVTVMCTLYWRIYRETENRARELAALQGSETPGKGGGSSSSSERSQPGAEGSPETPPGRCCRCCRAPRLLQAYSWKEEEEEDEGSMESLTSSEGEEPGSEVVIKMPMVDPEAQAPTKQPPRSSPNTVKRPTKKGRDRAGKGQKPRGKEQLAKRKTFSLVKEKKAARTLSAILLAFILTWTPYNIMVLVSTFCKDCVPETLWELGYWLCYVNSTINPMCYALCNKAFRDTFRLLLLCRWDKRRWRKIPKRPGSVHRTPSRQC
M1 PAM – positive allosteric modulators of human M1 muscarinic receptor; activation, % at 3 µM; actives 0.088% (n = 360,000); CHO-K1 hM1, Fluo-8 calcium fluorescence, ACh EC20; 0% = ACh EC20, 100% = maximal ACh; AID 588819; in the data active = activation above about 19%, passing the limit was not always enough
M1 ag parental – M1 agonist counterscreen hit in parental CHO-K1 cells | activation, % at 3 µM | actives 0.48% (n = 360,000) | AID 602248 | Fluo-8 calcium fluorescence; scaled to maximal ATP response, vehicle zero; in the data active = activation above about 15%;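 note: untransfected CHO-K1 host cells lacking M1 receptor as counterscreen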
M1 ag – agonists of human M1 muscarinic receptor; P11229; actives 0.33% (n = 360,000); AID 588814; CHO-K1 hM1, Fluo-8 calcium fluorescence, agonist mode; 0% DMSO, 100% acetylcholine EC100; activation, % at 3 µM;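 active = activation above the run's mean compound activation plus 3 SD, cut at about 16% in these data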;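 note: peak over basal fluorescence ratio within a 140 s kinetic read after compound addition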
Numbers without * were called inactive; . = no result given. Rows were chosen to be rich in hits. Some 2.3% of all compounds tested hit in one or more screens of this group.

SMILES	CHO-K1 Ca PAM	CHO-K1 Ca antag	M1 antag	M1 PAM	M1 ag parental	M1 ag
CCC1CCCCN1C(=O)c1cc(COc2ccc3ncccc3c2)on1 (centres undefined)	-7	27*	31	-13	16*	-1
Cc1ccnc(NS(=O)(=O)c2ccc(NC(=O)Cc3ccccc3)cc2)n1	-10	25*	4	0	0	-4
COc1cccc(NC(=O)C(c2ccccc2)N2CCCCC2)c1 (centres undefined)	4	-11	50*	-23	0	-6
O=C(COC(=O)Cc1ccc(F)cc1)NC1CCS(=O)(=O)C1 (centres undefined)	-7	-1	-8	5	1	1
CCCSC(=S)c1c(C)[nH]n(-c2ccccc2)c1=O	-4	-4	21	-17	16*	8
CC(C)(C)c1ccc(S(=O)(=O)NNC(=O)C2CCN(Cc3cccc(F)c3)CC2)cc1	25	-5	-1	6	23*	-5
CCOc1ccccc1/C=N/NC(=O)c1cccc(S(=O)(=O)N(CC)CC)c1	15	-10	0	-3	3	-5
COc1ccc(C(C)(NC(C)=O)c2nc(-c3cccc4cccnc34)cs2)cc1 (centres undefined)	-2	-2	-6	0	1	-4
CC1CCCCC1NC(=O)/C(C#N)=C/c1ccccc1F (centres undefined)	11	7	0	10	1	-7
Cc1ccccc1NC(=O)c1sc2nc[nH]c(=O)c2c1C	-14	24*	3	11	0	-3
CCOc1cccc(-c2c(C(=O)N/N=C/c3cccs3)nnn2-c2nonc2N)c1	31	-14	-5	21	25*	20*
CN(CC(=O)NCc1ccc(F)cc1)CC(=O)Nc1ccc(Cl)c(C(F)(F)F)c1	-11	9	29	-2	13	16*
CN1CCCCC1(C)C(=O)NCc1ccc(F)cc1 (centres undefined)	-12	25*	4	-5	0	-8
Cn1nc(C(=O)NCCc2ccc(S(N)(=O)=O)cc2)c2ccccc2c1=O	10	-23	-7	2	1	-1
OC(COC(c1ccccc1)c1ccccc1)CN1CCc2ccccc2C1 (centres undefined)	12	-1	12	-25	4	-8
O=C(NC(=S)NCC1CCCO1)c1ccc(Cl)cc1Cl (centres undefined)	20	-4	-3	1	15*	-6
COc1ccc(Cc2c(C3CCCCC3)nc3c(Cl)cc(C(F)(F)F)cn23)c(C)c1	6	-5	.	.	0	.
Cc1nc(C(=O)N2CCC(n3nccc3NC(=O)Nc3ccccc3Cl)CC2)cs1	3	9	3	-3	0	-2
Cc1cc(N2CCCC2=O)cc(C)c1S(=O)(=O)NCCOc1ccc(C(C)(C)C)cc1	5	27*	39*	-17	14	6
COC(=O)c1cccc(NC(=O)CN2CCc3ccccc3C2)c1	-9	2	-7	11	1	-2
CN(C)CCOCCOc1ccc(Cl)cc1C(C)(C)C	9	-16	27	-7	4	-5
Fc1ccccc1-c1csc(=Nc2cccnc2)n1CCCn1ccnc1	18	-4	30*	-27	2	-11
CN(Cc1cccc2cnccc12)C(=O)CCc1nnc(CCc2ccccc2)o1	16	0	3	0	17*	-8
O=C(Nc1nnc([C@@H]2C[C@H](O)[C@@H](CO)O2)s1)c1cccc(C(F)(F)F)c1	19	-10	11	-6	0	-1
Cc1ccc(NC(=O)Nc2ccc3c(c2)N(C)C(=O)CS3)cc1C	-6	35*	32*	-23	13	0
Cc1ccc(C(=O)NCC(=O)OCC(=O)c2ccc(Br)s2)cc1	0	8	0	1	0	-4
CC(C)Cc1nnc(NC(=O)c2ccc3c(c2)OCCO3)s1	-4	-6	-1	1	4	1
C/C(=N\OCC(=O)Nc1nc2ccccc2s1)c1ccccc1	24	-14	-6	6	1	-2
